From PubChem BioAssay AID581 (PCMD, 2007)
The whole screen tested about 62,000 compounds, of which about 95 (0.2%) were called active. For the sample, actives were picked, then their nearest neighbours and some compounds at random. Values without a mark were called inactive.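 How the source made its calls: active means inhibition above 20% in each of the two mixture wells holding the compound; inactive means inhibition of 20% or less in either well.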

target: Cathepsin G (Homo sapiens) (UniProt P08311); assay: blockers of neutrophil cathepsin G protease – biochemical, pooled compound mixtures, AMC fluorescence, primary screen (AID 581); settings: purified enzyme, AMC-tetrapeptide fluorescence, stronger effect = higher value, screened at 5 µM (by protocol);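 further: 0% = enzyme control without mixture and 100% = blank lacking enzyme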
Sequence (P08311 21-244 limits assumed): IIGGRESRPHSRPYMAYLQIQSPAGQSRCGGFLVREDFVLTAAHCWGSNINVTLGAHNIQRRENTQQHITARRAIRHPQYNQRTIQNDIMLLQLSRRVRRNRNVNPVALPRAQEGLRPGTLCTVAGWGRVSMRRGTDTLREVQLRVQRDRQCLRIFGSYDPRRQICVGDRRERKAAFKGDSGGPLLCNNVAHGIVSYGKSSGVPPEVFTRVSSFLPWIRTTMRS

SMILES	inhibition
Cc1cc(Br)ccc1NC(=O)C1CCCO1 (stereo not drawn)	9.61%
CC(=O)N1C(=O)C2(Nc3ccccc3N2)c2ccccc21	-1.99%
CC(=O)N1CSCC1C(=O)O (stereo not drawn)	10.9%
CCOC(=O)c1ccc(NC(=O)Cn2nnc(-c3ccc(C)cc3)n2)cc1	-7.1%
CC(C)(C)n1nnnc1C(c1ccc2ncccc2c1)N1CCSCC1 (stereo not drawn)	-7%
O=C1CCCC(O)=C1C=NCCc1ccccc1	33.4% (active)
CN(Cc1ccccc1)C(=O)CCNC(=O)Cn1cnc2ccccc2c1=O	-3.7%
COc1ccc(C(=O)n2nc(-c3ccc(Cl)cc3)nc2N)cc1OC	37.8% (active)
O=C(Nc1cc(=O)[nH]c2ncnn12)c1ccccc1Cl	-3.08%
CCC(C)Sc1nc(C)nc2c1c(=O)n(C)c(=O)n2C (stereo not drawn)	8.64%
O=C(O)C1CC=C(Cl)CC1C(=O)NCc1ccccc1 (stereo not drawn)	12.7%
COCCNc1nc(-n2nc(C)cc2C)nc2sc3c(c12)CCCC3	-7.79%
Cc1ccc2cc3cc(C(=O)N4CCCCCC4)oc3nc2c1	8.2%
O=C(O)CSC(NC(=O)c1cccnc1)(C(F)(F)F)C(F)(F)F	4.23%
CC1(N2CCOCC2)CC2(O)C(=[N+]1[O-])CCc1nonc12 (stereo not drawn)	11.9%
CCOC(=O)c1csc(NC(=O)c2ccc(S(=O)(=O)N3CCCC3)cc2)n1	-0.28%
Cc1nn(Cc2ccc(Cl)c(Cl)c2)c(C)c1NC(=O)c1cc(C2CC2)on1	-8.5%
O=C(NC1CCCCC1)c1ccc2c(=O)n(CC3CCCO3)c(=O)[nH]c2c1 (stereo not drawn)	-1.31%
COc1ccc(-n2c(SCC(=O)OC(C)C)nnc2-c2ccccn2)cc1	7.94%
Cn1c(CC(=O)Nc2ccccc2)nnc1SCC(=O)c1ccccc1	-0.18%
CCCCn1c(SCc2ncc(-c3ccccc3)o2)nc2cc(S(N)(=O)=O)ccc21	13.9%
CSc1nsc(SC)c1NC(=O)OC1CCCCC1	7.19%
CCN(c1ccc2c(c1)OCO2)S(=O)(=O)c1cc(Br)cc2c1N(C(=O)C1CC1)CC2	2.07%
CCCNC(=O)Nc1ccccc1C(=O)Nc1ccc(OC)cc1	4.04%
CSc1ccc(-c2c(C#N)c(N)nc3c2c(C)nn3-c2ccccc2)cc1	5.96%

SMILES	inhibition
CCCN1CCN(C(=O)Cn2ncc3ccccc32)CC1	-11.9%
COc1ccc(OC)c(NC(=O)CN2CCN(C(=O)c3ccco3)CC2)c1	9.79%
CN(C)c1ccnc2sc3c(=O)n(Cc4ccccc4)cnc3c12	-4.39%
CCOc1c(N2CCCCC2)c(=O)c1=O	-3.4%
O=C(CSc1nnc(-c2ccco2)n1CC1CCCO1)c1ccccc1 (stereo not drawn)	10.9%
COc1ccc(C(=O)n2nc(-c3ccc(C)cc3)nc2N)cc1OC	44% (active)
Cc1noc(C)c1C(=O)Nc1ccccn1	-18.6%
COc1ccc(Cl)cc1NC(=O)C1CC(=O)N(c2ccc(F)cc2)C1 (stereo not drawn)	8.25%
CCOc1ccc(C(=O)N(Cc2ccc(N(C)C)cc2)C2CCS(=O)(=O)C2)cc1 (stereo not drawn)	7.67%
Nc1c(C(=O)NCc2ccccc2)nnn1Cc1cccc(Cl)c1	-2.37%
CC1(C)CC(=O)c2cc(OCC(=O)NCC3CCCO3)ccc2O1 (stereo not drawn)	4.79%
c1ccc2cc(OCCN3CCCC3)ccc2c1	-4.75%
C[C@H](NC(=O)NCCc1ccccc1)C(=O)O	2.02%
O=C(CCN1C(=O)COc2ccccc21)NCCCN1CCN(c2ccc(F)cc2)CC1	-3.54%
COc1ccc(C)c2sc(=NC(=O)c3ccc(C#N)cc3)n(C)c12	1.85%
NC(=O)c1ccccc1NC(=O)c1ccccc1F	1.67%
COc1ccccc1N1CCN(CCCCOc2ccc(F)cc2)CC1	13.1%
Cc1ccc(-c2nc(CS(=O)CC(=O)NC3CCCC3)c(C)o2)cc1 (stereo not drawn)	-3.33%
Cc1ccc(S(=O)(=O)N(C)CC(=O)NC2CCCC2)cc1	1.06%
CCOc1cc(CO)ccc1OCC(=O)N1CCCCC1	4.5%
COc1ccc(N(Cc2cc3cc(OC)ccc3[nH]c2=O)S(C)(=O)=O)cc1	-3.1%
CCc1nc2oc3ccccc3c(=O)c2c(=O)n1Cc1ccc(OC)cc1	-20.5%
O=C(CCCN1C(=O)CSc2ncccc21)N1CCN(c2cccc(C(F)(F)F)c2)CC1	1.22%
COc1ccc(-c2nc(CS(=O)CC(=O)N3CCc4ccccc4C3)c(C)o2)cc1 (stereo not drawn)	2.91%
CN1CCN(c2nc3c(c(=O)[nH]c(=O)n3C)n2Cc2cccc3ccccc23)CC1	14.6%

SMILES	inhibition
O=C(CCCC(=O)N(CC(=O)NC1CCCC1)Cc1ccccc1Cl)Nc1ccccn1	7.61%
COc1cccc2cc(C(C)N(CCCN3CCOCC3)C(=O)Nc3ccc(Cl)cc3)oc12 (stereo not drawn)	1.68%
ON=C1/C(=N\O)CC2(C/C1=N/O)OCCO2	-0.38%
COc1ccc(OCCCON2C(=O)c3ccccc3C2=O)cc1	-4.08%
COc1ccc2c(c1)CCc1c(C(=O)Nc3c(C)n(C)n(-c4ccccc4)c3=O)noc1-2	34.3% (active)
CCOC(=O)c1nnn(-c2nonc2OC)c1-c1ccccc1	-2.37%
COc1ccc(C2C(C#N)=C(N)Oc3n[nH]c(C)c32)cc1CN1CCN(c2ccc(F)cc2)CC1 (stereo not drawn)	-3.59%
O=C1N=C(N2CCOCC2)CS1	-2.67%
CCCCNC(=O)CSc1nccn1Cc1ccccc1	-4.63%
CCOC(=O)c1ccc(NC(=O)CS(=O)(=O)c2cn(CC)c3ccccc23)cc1	29.3% (active)
O=c1ccn(Cc2ccccc2Cl)cc1	-1.12%
O=C(c1ccco1)N1CCN(C(=O)C2CC(c3ccc(F)cc3)=NO2)CC1 (stereo not drawn)	2.3%
O=C(CSc1nnc(-c2cccs2)n1Cc1ccco1)c1ccc2c(c1)OCO2	7.29%
CCCc1nc2ccccc2c(=O)n1/N=C/c1ccc(O)c(O)c1	2.2%
COc1ccc(N2C(=O)C3CCCN3C2c2cccc(OC)c2)cc1 (stereo not drawn)	-5.7%
CCN(CC(=O)Nc1ccc2c(c1)OCCO2)Cc1cc(=O)oc2cc(C)c(C)cc12	1.52%
COc1ccc2c(c1)CCc1c(C(=O)N3CCc4ccccc4C3)noc1-2	35% (active)
COc1ccc2nc(NC(=O)c3ccc(Br)s3)sc2c1	10.8%
Cc1nc(-c2ccc(NC(=O)c3cccs3)cc2)cs1	8.02%
CCc1nc(Nc2ccc3nccnc3c2)c2oc3ccccc3c2n1	-2.89%
COc1ccccc1N1CC(O)=C(c2nc3ccccc3s2)C1=N	-0.35%
c1ccc2c(c1)OCC(c1nn3cnnc3s1)O2 (stereo not drawn)	1.56%
O=C(NCCCN1CCCCCC1)c1ccc(N2CCCC2=O)cc1	1.79%
Cc1cc(C(F)(F)F)nn1-c1nc(-c2ccco2)cc(C(F)(F)F)n1	-9.21%
O=C(c1cc(-c2cccc(O)c2)on1)N1CCc2ccccc2C1	5.56%

SMILES	inhibition
CCC1SC2=NCCN2C1(O)c1ccc(Cl)cc1 (stereo not drawn)	1.99%
CCOC(=O)N1CCN(CC(=O)c2ccc3c(c2)CCN3)CC1	10.3%
COc1ccc(C)cc1S(=O)(=O)NC1CCCCC1	3.27%
Cc1ccc(CNC(=O)C2CCCN(S(C)(=O)=O)C2)cc1 (stereo not drawn)	-3.54%
C/C(N)=C(\C#N)C(=O)NCCc1ccccn1	2.5%
CN(C)c1ccc(CNC23CN4CN(CN(C4)C2)C3)cc1	-0.235%
O=c1nc(N2CCOCC2)nc2n1CCO2	1.08%
COc1ccccc1C(=O)n1nc(-c2ccccc2)nc1N	7.93%
COc1ccc(C(=O)Nc2ccc(S(=O)(=O)Nc3onc(C)c3C)cc2)cc1OC	-6.97%
O=C(c1ccco1)N1CCN=C1SCc1cccc(Cl)c1	-1.57%
O=C1CC(c2ccccc2)CC(O)=C1C=NCCN1CCOCC1 (stereo not drawn)	14.8%
CCOC(=O)CSc1nnc(-c2ccncc2)o1	7.88%
O=C1Nc2c(Br)cc(Br)cc2C1(O)N1CCOCC1 (stereo not drawn)	1.49%
O=C(O)CN1C(=O)CC(Cc2ccccc2)C1=O (stereo not drawn)	-0.115%
COc1cc(Br)cc(/C=N/c2ncn[nH]2)c1O	10.2%
O=C(Nc1ccc(S(=O)(=O)N2CCCC2)cc1Cl)C1=COCCO1	-0.78%
CN(C(=O)c1ccccn1)c1nnc(-c2ccccn2)s1	10.6%
COc1ccc2nc(N3CCCC(O)C3)c(C#N)cc2c1 (stereo not drawn)	7.5%
O=C(O)CN(Cc1ccco1)S(=O)(=O)c1ccc(F)cc1	6.5%
Cn1c(SCc2c(F)cccc2Cl)nnc1-c1cnccn1	3.17%
O=C1N(Cc2ccc3c(c2)OCO3)c2ccccc2C1(O)c1c[nH]c2ccccc12 (stereo not drawn)	1.27%
COc1ccc(CC(=O)n2nc(-c3cccnc3)nc2N)cc1	14.7%
CCOC(=O)CNC(=O)CSc1nnc(-c2cccc(OC)c2)n1CC	-5.21%
